According to the supplement of paper PMC4840960:
Structures can show the parent of a compound that is named as a salt.

What follows are molecules tested on E18 rat cortical neuron-glia co-culture (assay: myelination (MBP fiber length per Olig2+ nucleus), % of 1 µM DAPT response (DMSO = 0) (% of DAPT); higher = more myelination, active = 50 or more). Conditions: 1 µM; treatment time: 8 days (DIV5-DIV13).
Summary of the method: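 Library compounds at 1 or 5 µM in myelination medium were applied from DIV5 to DIV13 to papain-dissociated E18 rat cortical co-cultures seeded at 20,000 cells/well on poly-d-lysine/laminin 96-well plates. Fixed cells (4 % paraformaldehyde) were immunostained for MBP and Olig2 with DAPI, and four 10X fields were analysed in each duplicate well. Continuous straight MBP fiber length per Olig2+ nucleus was set to 0 for 0.1 % DMSO and to 100 for a 1 µM positive control.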

myelination, inactive:
COc1cc(C)c(Cc2cnc(N)nc2N)cc1OC [Ormetoprim] -31.5
CC(C)n1c(/C=C/C(O)CC(O)CC(=O)O)c(-c2ccc(F)cc2)c2ccccc21 (stereo not given) [Fluvastatin] -15.7
CCN(CC)CCOC(=O)C1(C2CCCCC2)CCCCC1 [Dicyclomine] -14.3
CN(C)CCCN1c2ccccc2Sc2ccc(Cl)cc21 [Chlorpromazine] 8.68
CSc1nc2cc(Cl)c(Oc3cccc(Cl)c3Cl)cc2[nH]1 [Triclabendazole] -23.9
COc1ccccc1N1CCN(CC(O)COc2cccc3ccccc23)CC1 (stereo not given) [Naftopidil] -33.5
CCOC(=O)CCC(=O)O[C@H]1[C@H](O[C@@H]2[C@@H](C)[C@H](O[C@H]3C[C@@](C)(OC)[C@@H](O)[C@H](C)O3)[C@@H](C)C(=O)O[C@H](CC)[C@@](C)(O)[C@H](O)[C@@H](C)C(=O)[C@H](C)C[C@@]2(C)O)O[C@H](C)C[C@@H]1N(C)C [Erythromycin Ethylsuccinate] -18
CC1COc2c(N3CCN(C)CC3)c(F)cc3c(=O)c(C(=O)O)cn1c23 (stereo not given) [Ofloxacin] -16.9
Cc1noc(NS(=O)(=O)c2ccc(N)cc2)c1C [Sulfisoxazole] -3.97
O=C(CCNNC(=O)c1ccncc1)NCc1ccccc1 [Nialamide] -5.76
CN1CCN(CC/C=C2/c3ccccc3Sc3ccc(S(=O)(=O)N(C)C)cc32)CC1 [Thiothixene] -6.05

Same assay, conditions: 5 µM; treatment time: 8 days (DIV5-DIV13)

myelination, inactive:
Nc1ccn([C@@H]2CS[C@H](CO)O2)c(=O)n1 [Lamivudine] -12.3
COc1ccc2c3c1O[C@H]1C[C@@H](O)C=C[C@@]31CCN(C)C2 [Galantamine] -40.7
Cc1onc(-c2c(Cl)cccc2Cl)c1C(=O)N[C@@H]1C(=O)N2[C@@H]1SC(C)(C)[C@@H]2C(=O)O [Dicloxacillin] -8.6
CCOC(=O)c1ccc(OC(=O)CCCCCNC(=N)N)cc1 [Gabexate] -14.2
C[C@]12CCC(=O)C=C1CC[C@@H]1[C@@H]2C(=O)C[C@@]2(C)[C@H]1CC[C@]2(O)C(=O)CO [Cortisone] -10.5
CC(C)C[C@H](NC(=O)[C@@H](COC(C)(C)C)NC(=O)[C@H](Cc1ccc(O)cc1)NC(=O)[C@H](CO)NC(=O)[C@H](Cc1c[nH]c2ccccc12)NC(=O)[C@H](Cc1cnc[nH]1)NC(=O)[C@@H]1CCC(=O)N1)C(=O)N[C@@H](CCCNC(=N)N)C(=O)N1CCC[C@H]1C(=O)NNC(N)=O [Goserelin] -4.2
COc1cc(NC(C)CCCN)c2ncccc2c1 (stereo not given) [Primaquine] 11.1
CC1(C)S[C@@H]2[C@H](NC(=O)COc3ccccc3)C(=O)N2[C@H]1C(=O)O [Penicillin V] -3.83
COc1cc2nc(N3CCN(C(=O)C4COc5ccccc5O4)CC3)nc(N)c2cc1OC (stereo not given) [Doxazosin] -54.3
CCCN(CCC)S(=O)(=O)c1ccc(C(=O)O)cc1 [Probenecid] 11.7
CC1(C)S[C@@H]2[C@H](NC(=O)Cc3ccccc3)C(=O)N2[C@H]1C(=O)O [Penicillin G] 4.95
C[C@H](CCC(=O)O)[C@H]1CC[C@H]2[C@@H]3[C@H](O)C[C@@H]4C[C@H](O)CC[C@]4(C)[C@H]3CC[C@]12C [Chenodeoxycholic Acid] -12
CC(=O)OCC[N+](C)(C)C [Acetylcholine] -15.1
O=C1c2c(O)cc(O)cc2OC(c2ccc(O)c(O)c2)C1O (stereo not given) [Taxifolin] -8.22
NC(=O)OCC(COC(N)=O)c1ccccc1 [Felbamate] -10.2
N[C@@H](Cc1cc(I)c(Oc2ccc(O)c(I)c2)c(I)c1)C(=O)O [Triiodothyronine] 24.8
OC(CCN1CCCC1)(c1ccccc1)C1CCCCC1 (stereo not given) [Procyclidine] 11.6
CN1CCN2c3ncccc3Cc3ccccc3C2C1 (stereo not given) [Mirtazapine] -4.21
O=C1CN(/N=C/c2ccc(-c3ccc([N+](=O)[O-])cc3)o2)C(=O)N1 [Dantrolene sodium salt dihydrate] -14.2
Nc1nc(F)nc2c1ncn2[C@@H]1O[C@H](CO)[C@@H](O)[C@@H]1O [Fludarabine] 34.3
COC(=O)C1=C(C)NC(C)=C(C(=O)OC2CCCN(Cc3ccccc3)C2)C1c1cccc([N+](=O)[O-])c1 (stereo not given) [Benidipine] -63
CC(C)NCC(O)c1cc(O)cc(O)c1 (stereo not given) [Metaproterenol] -14.3
Cc1cc2c(s1)Nc1ccccc1N=C2N1CCN(C)CC1 [Olanzapine] -13.5
CC(C)(C)NC[C@H](O)COc1nsnc1N1CCOCC1 [Timolol] -1.56
CCS(=O)(=O)CCn1c([N+](=O)[O-])cnc1C [Tinidazole] -14.2
CN(C)CCOC(c1ccc(Cl)cc1)c1ccccn1 (stereo not given) [Carbinoxamine] 8.5
CC(C)NCC(O)c1ccc(O)c(O)c1 (stereo not given) [Isoproterenol] 10.5
N[C@@H](C(=O)N[C@@H]1C(=O)N2C(C(=O)O)=C(Cl)CS[C@H]12)c1ccccc1 [Cefaclor] -10.6
COc1cc(C)c(Cc2cnc(N)nc2N)cc1OC [Ormetoprim] -40
CC(C)n1c(/C=C/C(O)CC(O)CC(=O)O)c(-c2ccc(F)cc2)c2ccccc21 (stereo not given) [Fluvastatin] -13.7
CCN(CC)CCOC(=O)C1(C2CCCCC2)CCCCC1 [Dicyclomine] -24.6
CN(C)CCCN1c2ccccc2Sc2ccc(Cl)cc21 [Chlorpromazine] -2.13
CSc1nc2cc(Cl)c(Oc3cccc(Cl)c3Cl)cc2[nH]1 [Triclabendazole] -18.7
COc1ccccc1N1CCN(CC(O)COc2cccc3ccccc23)CC1 (stereo not given) [Naftopidil] 15
CCOC(=O)CCC(=O)O[C@H]1[C@H](O[C@@H]2[C@@H](C)[C@H](O[C@H]3C[C@@](C)(OC)[C@@H](O)[C@H](C)O3)[C@@H](C)C(=O)O[C@H](CC)[C@@](C)(O)[C@H](O)[C@@H](C)C(=O)[C@H](C)C[C@@]2(C)O)O[C@H](C)C[C@@H]1N(C)C [Erythromycin Ethylsuccinate] -16.3
CC1COc2c(N3CCN(C)CC3)c(F)cc3c(=O)c(C(=O)O)cn1c23 (stereo not given) [Ofloxacin] -17
Cc1noc(NS(=O)(=O)c2ccc(N)cc2)c1C [Sulfisoxazole] -6.9
O=C(CCNNC(=O)c1ccncc1)NCc1ccccc1 [Nialamide] -19
CN1CCN(CC/C=C2/c3ccccc3Sc3ccc(S(=O)(=O)N(C)C)cc32)CC1 [Thiothixene] 42.5
